In the library only some 6.5% were active in any assay of this set; here they are far more common.
VACV Venus inh – inhibitors of vaccinia virus (Venus reporter). Vaccinia virus Venus reporter expression, fluorescence. Potency, µM (titrated, usually from 36.5 µM), without a hit: top-dose activity change, negative = inhibition, most hits filed as inhibitors. actives 0.46% (n = 330,000); calls by dose curve; tested in A549 cells; also: potency is read from the fitted curve at half-maximal effect; nearly all actives have a fitted effect of over 30% in size
VACV mCherry inh – inhibitors of vaccinia virus infection (mCherry reporter signal); Vaccinia virus mCherry reporter infection, fluorescence; actives 0.63% (n = 310,000); Potency, µM (top dose mostly 36.5 µM), for the others: at the top dose activity change, negative = inhibition, actives largely listed as inhibitors; calls by dose curve; tested in A549 cells; also: potency is read from the fitted curve at half-maximal effect; nearly all actives have a fitted effect of over 35% in size
Marburg entry inh – blocks Marburg virus binding to or entry into cells. Marburg virus pseudotyped entry inhibition, cell reporter. Potency, µM (titrated, usually from 37.8 µM), for the others: at the highest dose activity change, negative = inhibition, usual class: inhibitors. actives 1.8% (n = 300,000). AID 540276; calls by dose curve; tested in HEK293 cells; also: potency is read from the fitted curve at half-maximal effect
Lassa entry inh – inhibitors of Lassa virus binding or cell entry; Lassa virus pseudotype entry inhibition, cell reporter; Potency, µM (top dose mostly 37.9 µM), for the others: at the top dose activity change, negative = inhibition, most hits filed as inhibitors; actives 1.2% (n = 300,000); AID 540256; calls by dose curve; tested in HEK293 cells; also: potency is read from the fitted curve at half-maximal effect; nearly all actives have a fitted effect of over 50% in size
HCMV antiviral – inhibitors of human cytomegalovirus | activity change, negative = inhibition, % at 57.5 µM | actives 4.5% (n = 410,000) | AID 1259415 | HFF cells, HCMV-luciferase reporter, 72 h; active compounds read low; in the data active = activity change below about -60%; inconclusive = no clear call, values can overlap the other calls; inactive = above about -39%
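Screen run at 2 compound doses on HFFs infected with reporter HCMV, MOI 1 PFU/cell. Luciferase activity from cell lysates at 72 h post infection gave inhibition relative to buffer-only and Salinomycin wells.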
FMDV antiviral – antivirals against foot and mouth disease virus; Potency, µM (series often up to 57.9 µM), inactives show top-dose activity change, negative = inhibition, most hits filed as inhibitors; FMDV antiviral cell-based qHTS; actives 1.2% (n = 410,000); AID 1159524; calls by dose curve; tested in HEK293T cells; also: read-out not given here; potency is read from the fitted curve at half-maximal effect; nearly all actives have a fitted effect of over 45% in size
Active calls of the source: *; i = inactive; ? = inconclusive; · = not tested or not shown; ! = not confirmed by another sample; [ ] = dose if it differs, or a comment. % is scaled to controls: 0 for no effect and ±100 for the full control effect.

SMILES	VACV Venus inh	VACV mCherry inh	Marburg entry inh	Lassa entry inh	HCMV antiviral	FMDV antiviral
c1ccc2nc(-c3nc4ccccc4o3)ccc2c1	·	·	?	2.3µM*	20	-93%
O=C1CC(Sc2nnnn2-c2ccccc2)C(=O)N1c1cccc(Cl)c1 (stereo not given)	-1%	·	?	?	-62*	-7%
CCN(CC)S(=O)(=O)c1cccc(C(=O)N/N=C/c2cc(OC)c(O)c(OC)c2)c1	-14%	-2%	21%	14%	-5	?
CCN(CC)S(=O)(=O)c1ccc2oc(SCC3CN=C(c4ccc(OC)cc4)S3)nc2c1 (stereo not given)	·	·	-30%	?	-67*	?
C#CCn1c(=NC(=O)c2cccs2)sc2cccc(OC)c21	-18%	-1%	·	·	-98*	5%
Cc1nn(-c2ccccc2)c(-c2ccccc2)c1C(=O)O	5%	·	26%	1%	-67*	-16%
Cc1cc(NC2CCCC2)n2nc(C)c(-c3ccccc3)c2n1	-25%	i	?	9%[46.1 µM]	18	-10%
COc1ccc(/C=C/C(=O)NC(=S)NCC2CCCO2)cc1 (stereo not given)	-9%	-6%	-1%[46.1 µM]	?	-33	-8%
CCOc1ccc(N2C(=O)C(c3nnnn3Cc3ccccc3)N(CCOC)C2=O)cc1 (stereo not given)	·	·	·	·	-21	·
NCCCS(=O)(=O)O	-14%	-13%	8.2µM*!	?	?	-29%
COc1cc2nc(N3CCCC(O)C3)c(CNCc3ccccc3C(F)(F)F)cc2c(OC)c1OC (stereo not given)	-18%	-11%	·	·	·	-5%
C[C@@H]1CN(Cc2ccc3c(c2)CN(Cc2cccn2-c2ccc(Cl)cn2)CCO3)C[C@H](C)O1	2%	-16%	·	·	·	1%
C=CCCC1CN(Cc2ccc(OC)cc2)S(=O)(=O)c2c(cccc2N2CCCC2)O1 (stereo not given)	·	·	·	·	-28	·
Oc1ccc2ccccc2c1C=NNc1ccccn1	?	?	5.6µM*	?	-98*	10%
CN(C)S(=O)(=O)c1ccc(/C(O)=C2/C(=O)C(=O)N(Cc3cccnc3)C2c2ccco2)cc1 (stereo not given)	-11%	·	15%	27%	-67*	-18%
CSCCC(NC(=O)c1ccccc1Br)C(=O)NCc1ccc(F)cc1 (stereo not given)	·	·	·	·	-63*	-11%
COc1ccc(Cn2cc(C(=O)c3ccc(Cl)cc3)c(=O)c3cc4c(cc32)OCO4)cc1	?	?	?	?	-98*	29%
Cc1ccccc1-c1nc(CNC(=O)NC2CCCCC2)c(C)o1	-1%	-12%	·	-7%[46.1 µM]	5	28%
Cc1ccc(NC(=O)C2CCN(c3ncnc4c3nc3n4CCCCC3)CC2)nc1	·	·	·	·	-91*	?
COc1ccc(CSCC(=O)N/N=C/c2ccc(OCC(=O)NCc3ccco3)cc2)cc1	-28%	·	?	?	-21	?
Cc1cc2c(cc1S(=O)(=O)CCC(=O)N1CCCC(C)C1)OCC(=O)N2 (stereo not given)	6%	-4%	·	-11%[46.1 µM]	4	-22%
COc1ccc(-n2c(-c3ccc(Br)cc3)nc(=S)c3c2CCCC3)cc1	-1%	-7%	-1%	27%	-25	-26%
CCC1(C2CCN(C(=O)c3csc(C(C)=O)c3)CC2)NC(=O)N(CCc2scnc2C)C1=O (stereo not given)	3%	-4%	·	·	·	6%
Cn1cc(C=CC(=O)O)c2nccnc21	-7%	-9%	·	·	-62*	-8%
CCN(CC)c1ccc2nc3c(=O)n(C)c(=O)n(C)c3nc2c1	i	40%	?	-20%[46.1 µM]	-24	-12%
SMILES	VACV Venus inh	VACV mCherry inh	Marburg entry inh	Lassa entry inh	HCMV antiviral	FMDV antiviral
COc1ccccc1CNc1nc(Nc2ccccc2OC)c2sccc2n1	-10%	6%	·	·	·	?
CS(=O)(=O)N1CCC2(CC1)CN(c1cccc(-c3ccccc3)c1)C2	·	·	·	·	·	-8%
O=C(Cn1ncc2c3ccccc3n(Cc3cccc(Cl)c3)c2c1=O)Nc1ccc(F)cc1F	-22%	-22%	0%[46.1 µM]	?	3	0%
O=S(=O)(NCCc1ccc(F)cc1)c1ccccc1Br	·	·	·	-10%[46.1 µM]	·	·
Cc1ccc2oc(C(=O)N(Cc3sccc3C)C3CCS(=O)(=O)C3)c(C)c2c1 (stereo not given)	-16%	i	3.2µM*	?	8	?
COc1ccc(CNC(=O)c2cnc(N3CCOCC3)c3ccccc23)cc1	-1%	-10%	·	4%[46.1 µM]	-109*	-13%
CC(NC(=O)C1CCOCC1)c1nnc2n1CCN(Cc1cc3c(cc1Cl)OCO3)CC2 (stereo not given)	-21%	0%	·	·	·	-12%
